# Test results: article PMC8384837, “Expanding the binding specificity for RNA recognition by a PUF domain”
# Target: PUM1 PUF domain R3-GWG (Homo sapiens, UniProt Q14671 828-1176, C935G;R936W;Q939G)
# Experiment: yeast three-hybrid, YBZ-1, SC-Leu-His + 0.5 mM 3-AT, 4 days
# Conditions: tags: N-Gal4 AD-HA kept; label: inside an RPR1-promoter hybrid RNA with tandem MS2 sites; ssRNA
# In short: (§1)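 A centromeric plasmid in strain YBZ-1 co-expressed Pumilio-1 PUF domain libraries, randomized at the three base-contacting residues of each repeat, with matching RNA elements; the strain carries a LexA–MS2 coat fusion and a HIS3 reporter. After four days on SC-Leu (input) or SC-Leu-His + 0.5 mM 3-AT (selection), the repeat regions were PCR-amplified and Illumina-sequenced. The interaction score is the log change in variant frequency from input to selection, using log2 and a pseudocount of 1 where absent.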
# Sequence of PUM1 PUF domain R3-GWG (Q14671 828-1176 C935G/R936W/Q939G): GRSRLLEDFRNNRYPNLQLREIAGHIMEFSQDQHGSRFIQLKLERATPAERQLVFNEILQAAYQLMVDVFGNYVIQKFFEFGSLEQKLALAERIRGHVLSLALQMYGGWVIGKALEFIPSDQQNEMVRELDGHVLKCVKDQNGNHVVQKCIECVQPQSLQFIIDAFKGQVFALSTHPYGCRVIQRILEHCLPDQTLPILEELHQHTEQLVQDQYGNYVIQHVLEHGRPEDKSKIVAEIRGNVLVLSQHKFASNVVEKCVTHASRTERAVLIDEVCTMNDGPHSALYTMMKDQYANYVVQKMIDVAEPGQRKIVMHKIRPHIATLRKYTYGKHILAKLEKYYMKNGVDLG
row,Sequence,binding signal
1,GGCUAGAACUAGUGGAUCCCCCGGCGCCCGGCGGCUCGAGCCCGGGUAAGUGUAAAUAGUCUGCAUGCCGCCGGGCGCCAUGCCUGCAGGUCGACUCUAGAAAACAUG,4.07 log2 enrichment (interaction score)
2,GGCUAGAACUAGUGGAUCCCCCGGCGCCCGGCGGCUCGAGCCCGGGUAAGUGUAAUUAGUCUGCAUGCCGCCGGGCGCCAUGCCUGCAGGUCGACUCUAGAAAACAUG,1.55 log2 enrichment (interaction score)
3,GGCUAGAACUAGUGGAUCCCCCGGCGCCCGGCGGCUCGAGCCCGGGUAAGUGUAAGUAGUCUGCAUGCCGCCGGGCGCCAUGCCUGCAGGUCGACUCUAGAAAACAUG,3.17 log2 enrichment (interaction score)

# Target: PUM1 PUF domain R5-RFR (Homo sapiens, UniProt Q14671 828-1176, C1007R;R1008F;Q1011R)
# Experiment: as above
# Conditions: tags: N-Gal4 AD-HA kept; label: inside an RPR1-promoter hybrid RNA with tandem MS2 sites; ssRNA
# In short: as §1
# Sequence of PUM1 PUF domain R5-RFR (Q14671 828-1176 C1007R/R1008F/Q1011R): as the sequence (Q14671 828-1176 C935G/R936W/Q939G) above, with G108C, W109R, G112Q, C180R, R181F, Q184R counted along it
row,Sequence,binding signal
1,GGCUAGAACUAGUGGAUCCCCCGGCGCCCGGCGGCUCGAGCCCGGGUAAGUGUCAAUAGUCUGCAUGCCGCCGGGCGCCAUGCCUGCAGGUCGACUCUAGAAAACAUG,5.35 log2 enrichment (interaction score)
2,GGCUAGAACUAGUGGAUCCCCCGGCGCCCGGCGGCUCGAGCCCGGGUAAGUGUAAAUAGUCUGCAUGCCGCCGGGCGCCAUGCCUGCAGGUCGACUCUAGAAAACAUG,2.72 log2 enrichment (interaction score)
3,GGCUAGAACUAGUGGAUCCCCCGGCGCCCGGCGGCUCGAGCCCGGGUAAGUGUUAAUAGUCUGCAUGCCGCCGGGCGCCAUGCCUGCAGGUCGACUCUAGAAAACAUG,3.92 log2 enrichment (interaction score)
4,GGCUAGAACUAGUGGAUCCCCCGGCGCCCGGCGGCUCGAGCCCGGGUAAGUGUGAAUAGUCUGCAUGCCGCCGGGCGCCAUGCCUGCAGGUCGACUCUAGAAAACAUG,2.74 log2 enrichment (interaction score)

# Target: PUM1 PUF domain R1-YYR (Homo sapiens, UniProt Q14671 828-1176, S863Y;R864Y;Q867R)
# Experiment: as above
# Conditions: tags: N-Gal4 AD-HA kept; label: inside an RPR1-promoter hybrid RNA with tandem MS2 sites; ssRNA
# In short: as §1
# Sequence of PUM1 PUF domain R1-YYR (Q14671 828-1176 S863Y/R864Y/Q867R): as the sequence (Q14671 828-1176 C935G/R936W/Q939G) above, with S36Y, R37Y, Q40R, G108C, W109R, G112Q counted along it
row,Sequence,binding signal
1,GGCUAGAACUAGUGGAUCCCCCGGCGCCCGGCGGCUCGAGCCCGGGUAAGUGUAAAUAGUCUGCAUGCCGCCGGGCGCCAUGCCUGCAGGUCGACUCUAGAAAACAUG,3.43 log2 enrichment (interaction score)
2,GGCUAGAACUAGUGGAUCCCCCGGCGCCCGGCGGCUCGAGCCCGGGUAAGUGUAAAUCGUCUGCAUGCCGCCGGGCGCCAUGCCUGCAGGUCGACUCUAGAAAACAUG,2.79 log2 enrichment (interaction score)
3,GGCUAGAACUAGUGGAUCCCCCGGCGCCCGGCGGCUCGAGCCCGGGUAAGUGUAAAUUGUCUGCAUGCCGCCGGGCGCCAUGCCUGCAGGUCGACUCUAGAAAACAUG,7.65 log2 enrichment (interaction score)
